Data on 9 molecules can be found in PubChem BioAssay (NCATS).

In test [1] the target is T1, Hexokinase-4 (Homo sapiens) + Glucokinase regulatory protein (Homo sapiens) (UniProt P35557+Q14397). Nature of the test: qHTS assay for inhibitors of recombinant human GCK-GKRP interaction: Diaphorase-coupled assay (AID 743205). In short, it runs like this:
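GST-GCK (10 nM) with FLAG-GKRP (10 nM), 5 mM glucose and 0.4 mM ATP in pH 7.6 Hepes; compounds preincubated 20 min with substrate. G6PDH/diaphorase coupling converts resazurin to resorufin, read kinetically (ex 525/em 590 nm) for 30 min.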

Test [2] has as its target T1, Hexokinase-4 (Homo sapiens) + Glucokinase regulatory protein (Homo sapiens). Nature of the test: qHTS assay for inhibitors of recombinant human GCK-GKRP interaction: ADP-Glo assay (AID 743206).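 Also: plate controls were DMSO plus enzyme for no effect and no enzyme for full effect.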 The essentials: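 Pin-transferred compounds meet a 15 nM GST-GCK/15 nM FLAG-GKRP/2 uM S6P mix (dispense concentrations). ATP is then added to 0.4 mM final with 5 mM glucose, and the reaction runs 60 min at room temperature. ADP is quantified luminescently.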
In general terms: In qHTS, concentration-response curves come from the screen itself.

The nature of test [3]: qHTS Assay for Identifying Gametocytocidal Compounds (AID 743244).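 Also: % is scaled to controls: 0 for no effect and ±100 for the full control effect; actives lower the fluorescent signal which means gametocytes are killed.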 Conditions: P. falciparum 3D7 stage III-V gametocytes, alamarBlue, 72 h; max response: stronger effect = lower value. In short, it runs like this: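 Compounds are pinned into medium, gametocytes (stage III–V, 3D7, 20,000 cells/well) added, and plates held 72 h at 37 °C in 5% CO2. AlamarBlue follows for 24 h before fluorescence reading.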

Test [4] can be described thus: qHTS assay for measurement of the activity of small molecule inhibitors on Zika virus induced Caspase-3 activity in human iPSC derived neural progenitor cells (hNPCs) (AID 1224857). Also: % of control where 0% means no effect; nearly all actives have a fitted effect of over 65% in size. In short, it runs like this:
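Pretreat hNPCs with compound 1 h; infect ZIKV 2 FFU/cell; 6 h 37 C, 5% CO2; Caspase-Glo 3/7, 30 min RT; luminescence; normalize to no-virus and virus-only wells.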

Test [5] in a line: qHTS assay for measurement of the activity of small molecule inhibitors on Zika virus induced Caspase-3 activity in human astrocytoma cells (AID 1224859).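 Also: plate controls were ZIKV-infected untreated cells for no effect and uninfected cells for full effect.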 In short, it runs like this: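 Human SNB-19 astrocytoma cells in RPMI 1640 with 10% FBS receive compound one hour ahead of Zika virus at 2 FFU/cell. After 6 h infection, caspase-3/7 activity is detected by Caspase-Glo luminescence.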

Test [6] is described as follows: qHTS assay to identify small molecule inhibitors of chordoma cells - UCH-1 (AID 1259355). Also: % is scaled to controls: 0 for no effect and ±100 for the full control effect; nearly all actives have a fitted effect of over 55% in size. The essentials:
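A 48hr growth-inhibition format: each drug tested at 15 concentrations together with added auranofin, camptothecin, doxorubicin, rubitecan and topotecan, with cell viability quantified as CellTiter-Glo luminescence.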

A short description of test [7]: qHTS assay to identify small molecule inhibitors of chordoma cells - UCH-2 (AID 1259356). Also: % is scaled to controls: 0 for no effect and ±100 for the full control effect.
Test [8] is described as follows: qHTS assay for small molecule agonists of the antioxidant response element (ARE) signaling pathway measured by Nrf2-dependant transcriptional activity (AID 720636; active = well fitted curve in the direction sought with a large enough effect in the repeat runs; an effect the other way counts as inactive or inconclusive; also: % of control where 0% means no effect). The essentials: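 Quantitative HTS format in HepG2 cells stably expressing an ARE-luciferase reporter; 16 hr compound treatment at 37 C, luciferase signal detected with ONE-Glo.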
A short description of test [9]: qHTS assay for small molecule agonists of the antioxidant response element (ARE) signaling pathway measured by Nrf2-dependant transcriptional activity - cell viability counter screen (AID 720653; active = well fitted curve in the direction sought with a large enough effect in the repeat runs; an effect the other way counts as inactive or inconclusive; also: % is scaled to controls: 0 for no effect and ±100 for the full control effect). Conditions: ARE-bla HepG2 viability, CellTiter-Glo ATP luminescence, 16 h; max response: stronger effect = lower value. In short, it runs like this:
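ARE-bla HepG2 cells (2,000/well) rested 5 hrs at 37C/5% CO2, then exposed to compounds in DMSO for 16 hrs. Viability was read in the same wells as intracellular ATP by luminescence, 30 min at room temperature after reagent addition.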

In test [10] the target is T1, Hexokinase-4 (Homo sapiens) + Glucokinase regulatory protein (Homo sapiens). Nature of the test: qHTS assay for inhibitors of recombinant human GCK-GKRP interaction: HTRF assay (AID 743207).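 Also: 0% = DMSO with GCK present and -100% = DMSO wells lacking GCK.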 In short, it runs like this: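 GST-GCK and FLAG-GKRP (5 nM each) were combined with 2 uM S6P in pH 7.1 Hepes/MgCl2/KCl/DTT buffer, then compound and anti-FLAG XL665/anti-GST K antibodies were added. After 60 min at room temperature, HTRF 665/615 nm emission was read.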

A short description of test [11]: qHTS assay for cell viability of HEK293 cells (AID 743288). Also: % is scaled to controls: 0 for no effect and ±100 for the full control effect; nearly all actives have a fitted effect of over 50% in size. The following applies: ATP luminescence (CellTiter-Glo), 18 h; max response: stronger effect = lower value. In short, it runs like this: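 After 18 h compound exposure at 37 C, parental HEK293 cells (2,000/well) are lysed with CellTiter-Glo and luminescence is read following 30 min at room temperature.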
Test [12] can be described thus: qHTS assay for cell viability of the p53RE-bla HCT-116 cell line (AID 743292). Also: % is scaled to controls: 0 for no effect and ±100 for the full control effect; nearly all actives have a fitted effect of over 55% in size. The essentials:
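Viability of compound-treated p53RE-bla HCT-116 cells is taken from ATP-dependent luciferase luminescence. Treatment lasts 16 h at 37 C after a 5 h settling period; detection follows 30 min at room temperature.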

Test [13] can be described thus: qHTS profiling for inhibitors of Plasmodium falciparum (3D7) proliferation (AID 743322; call rule not given here;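 also: infected erythrocytes exposed to compound for 72 h before lysis; 100% = DMSO vehicle wells and 0% = 0.29 µM artemisinin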). Conditions: P. falciparum 3D7 proliferation; at 28.7 µM (top of the series) unless noted. In short, it runs like this: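 Parasite DNA was quantified by SYBR Green I fluorescence (ex 485, em 535 nm) after overnight lysis in saponin/Triton buffer at room temperature. Cultures at 0.3% parasitemia and 2.5% hematocrit were first exposed to compound for 72 h at 37 C; signals were normalised to artemisinin (0.29 uM) and vehicle wells.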

A short description of test [14]: qHTS profiling for inhibitors of Plasmodium falciparum (DD2) proliferation (AID 743323; call rule not given here). The following applies: lower = more inhibition; at 28.7 µM (top of the series) unless noted. The essentials: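 Parasite DNA quantified by SYBR Green fluorescence (ex 485, em 535 nm) after saponin/Triton lysis and overnight dark incubation. Cultures: 0.3% parasitemia, 2.5% hematocrit, 72 h, 37 C; data scaled between DMSO and 0.29 uM artemisinin.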

“And” between values parts separate entries of the source, which are not always exact repeats. Equal values may be shown once. Inconclusive results are not listed. The source made the active and inactive calls. Unless noted, calls follow the shape of the dose curve; as a rule, active = well fitted curve in the direction sought with a large enough effect; inconclusive = small, poorly fitted or top-dose-only effect, or another doubt; inactive = no such curve, though single readings can be large; an effect the other way counts as inactive or inconclusive.

T1 sequence (P35557 whole entry, looked up): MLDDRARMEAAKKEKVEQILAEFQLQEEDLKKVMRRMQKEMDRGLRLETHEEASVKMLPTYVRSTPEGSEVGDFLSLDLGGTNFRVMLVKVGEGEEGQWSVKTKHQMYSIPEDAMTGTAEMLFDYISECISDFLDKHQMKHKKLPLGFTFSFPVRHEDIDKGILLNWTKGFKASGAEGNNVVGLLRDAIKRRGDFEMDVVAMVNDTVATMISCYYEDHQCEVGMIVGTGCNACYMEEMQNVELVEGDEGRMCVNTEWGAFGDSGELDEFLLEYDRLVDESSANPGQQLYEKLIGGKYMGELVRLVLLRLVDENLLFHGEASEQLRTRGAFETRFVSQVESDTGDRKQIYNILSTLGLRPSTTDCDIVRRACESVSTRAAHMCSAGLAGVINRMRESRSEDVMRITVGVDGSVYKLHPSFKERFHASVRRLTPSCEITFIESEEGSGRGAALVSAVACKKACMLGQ
T1 sequence (Q14397 whole entry, looked up): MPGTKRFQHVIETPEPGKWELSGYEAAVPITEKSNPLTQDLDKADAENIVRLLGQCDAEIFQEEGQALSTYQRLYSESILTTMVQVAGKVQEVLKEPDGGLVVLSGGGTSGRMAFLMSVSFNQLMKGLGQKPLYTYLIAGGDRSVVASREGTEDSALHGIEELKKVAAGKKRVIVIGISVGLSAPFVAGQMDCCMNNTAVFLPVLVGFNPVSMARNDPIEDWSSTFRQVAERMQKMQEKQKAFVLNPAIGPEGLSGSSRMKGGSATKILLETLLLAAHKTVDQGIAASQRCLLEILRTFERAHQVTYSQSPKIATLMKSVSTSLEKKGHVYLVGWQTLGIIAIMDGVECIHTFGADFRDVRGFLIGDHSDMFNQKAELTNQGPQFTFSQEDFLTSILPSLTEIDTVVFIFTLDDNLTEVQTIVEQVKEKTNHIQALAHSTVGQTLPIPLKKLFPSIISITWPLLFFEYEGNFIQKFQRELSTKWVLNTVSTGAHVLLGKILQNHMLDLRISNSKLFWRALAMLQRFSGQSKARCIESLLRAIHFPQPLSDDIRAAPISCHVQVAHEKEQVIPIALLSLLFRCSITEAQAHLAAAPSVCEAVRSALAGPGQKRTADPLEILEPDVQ

Take `FC(F)(F)c1ccccc1-n1ccnc1`: the result in test [1], in [2], in test [4] and in test [5] was inactive. In addition, the max response in test [3] is 18.2% (inactive) and -13.7% (inactive). Moreover, the Potency result in test [6] and in test [7] was “inactive” each time.
As for `O=C(CCCN1CCC(O)(c2cccc(C(F)(F)F)c2)CC1)c1ccc(F)cc1`, the result in [1], in [2], in test [4] and in [5] was inactive. The max response in test [3] is 20% (inactive). In addition, the Potency result in [6] and in test [7] was “inactive” throughout.
Take `C[C@]12CCC(=O)C=C1CC[C@@H]1[C@@H]2C(=O)C[C@@]2(C)[C@H]1CC[C@]2(O)C(=O)CO`: the molecule was called inactive in test [8], in [1], in test [2], in [12] and in [5]. The max response in test [9] was -5.48% (inactive); in [3] it was -0.251% (inactive) and -12.4% (inactive); in test [11] it was -1.33% (inactive). Also, the Potency entry in test [10], in test [6] and in test [7] was “inactive” in each case.
For `C=CCc1ccccc1OCC(O)CNC(C)C` (stereo not drawn), the result in test [1], in test [2], in [4] and in test [5] was inactive. Moreover, in test [3], the max response is 17.2% (inactive). Also, the Potency result in test [6] and in [7] was “inactive” each time.
Consider `CCN(Cc1ccncc1)C(=O)C(CO)c1ccccc1` (stereo not drawn), for which the result in test [1], in [2], in test [4] and in test [5] was inactive. Also, the Potency result in [10] and in [7] was “inactive” each time. Besides, in [3], the max response was 10.4% (inactive) and 27% (inactive).
With `c1cnc(N2CCN(Cc3ccc4c(c3)OCO4)CC2)nc1`, the result in test [1], in test [2] and in [5] was inactive. In addition, the Potency result in test [10], in test [6] and in test [7] was “inactive” throughout. For the same molecule, the max response in test [3] is 1.5% (inactive).
Consider `CCCC(C(=O)OCCN(CC)CC)(c1ccccc1)c1ccccc1`, for which the outcome in [1], in test [2] and in test [5] was inactive. Moreover, the Potency result in test [10], in test [6] and in [7] was “inactive” each time. Also, the max response in test [3] is -0.916% (inactive).
On to `CCN1CCC[C@H]1CNC(=O)c1c(O)c(Cl)cc(Cl)c1OC`, for which the outcome in test [1], in test [2] and in test [5] was inactive. The max response in test [3] was 5.28% (inactive) and 32.3% (inactive). Moreover, the Potency result in test [6] and in [7] was “inactive” throughout.
For `Cc1cccc(C)c1NC(=O)C(C)N` (stereo not drawn), the outcome in test [1], in [2] and in [5] was inactive. For the same molecule, the Potency entry in [10], in test [6] and in test [7] was “inactive” each time. Moreover, in [3], the max response was 6.83% (inactive) and 24.8% (inactive). Further, the remaining parasite growth % (stronger effect = lower value) in [13] was 92.4% [at 9.63 µM]. The same molecule yielded an activity, percent of control in test [14] of 99.5% [at 9.63 µM].
